From PubChem BioAssay (NCI)
This is part of a sample that, as a whole, favours compounds with a hit. Of some 83,000 tested, about 20% had one in any assay.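 Plates (96-well) were seeded with cells, treated with compound at one concentration, and incubated for 48 hours before percent growth was determined.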 Values without a mark were called inactive. Calls of active or inactive are those of the source. Rule for the calls: active = growth percent below 10; inactive = the rest.

Experiments:
Assay in all cases: NCI-60 one-dose screen, 48 h (100 = growth as untreated, 0 = no growth, -100 = all killed)
Settings in all cases: 10 µM unless noted
[1] = system: RPMI-8226 leukemia
[2] = system: OVCAR-8 ovarian
[3] = system: OVCAR-5 ovarian
[4] = system: OVCAR-4 ovarian
[5] = system: SK-OV-3 ovarian
[6] = system: IGROV1 ovarian
[7] = system: OVCAR-3 ovarian
[8] = system: HS 578T breast
[9] = system: NCI/ADR-RES ovarian

| SMILES | growth [1] | growth [2] | growth [3] | growth [4] | growth [5] | growth [6] | growth [7] | growth [8] | growth [9] |
| --- | --- | --- | --- | --- | --- | --- | --- | --- | --- |
| COc1ccc(-c2c(N)n[nH]c2-c2cc3c(c(OC)c2OC)OCO3)cc1 | 57.5% | 104% | 85.5% | 99.1% | 106% | 96.4% | 108% | 83.3% | 96.8% |
| Cc1c(C(N)=O)sc2c1c(=O)n(Cc1ccccc1)c1nnc(Nc3ccccc3)n21 | 148% | 89.2% | 104% | 117% | 99.1% | 104% | 115% |  | 103% |
| C=COC(=O)CCCCCCCCC | 100% | 101% | 111% | 109% | 111% | 97.1% | 120% | 102% | 103% |
| Clc1ccc(-c2nc3ccccc3s2)cc1Cl | 104% | 98.9% | 103% | 81.3% | 108% | 75% | 92.7% | 104% | 98.1% |
| COc1ccc(S(=O)(=O)n2cc(C(=O)C(=O)Nc3ccncc3)c3ccccc32)cc1F | 48.6% | 69% | 81.1% | 73.4% | 85% | 72% | 85.6% |  | 67.2% |
| O=C(Nc1cccc(-n2cc(-c3ccncc3)c(-c3ccc(Cl)c(O)c3)n2)c1)Nc1ccc(Cl)c(C(F)(F)F)c1 | -10.5% (active) | -41.8% (active) | 23.3% | -3.42% (active) | 7.47% (active) | 10.4% | -43% (active) | -7.39% (active) | -16.9% (active) |
| COc1ccc(-c2ccc(C)n2-c2ccc(-c3nc4ccccc4s3)cc2)cc1 | 70.4% | 95.8% | 101% | 92.9% | 80.3% | 92.8% | 107% | 97.5% | 89.9% |
| COc1cc(-c2nn(-c3cccc(NC(=O)c4ccccc4)c3)cc2-c2ccncc2)ccc1Cl | 9.39% (active) | 19.6% | 66.4% | 46.5% | 42.1% | 47.4% | 0.0228% (active) | -1.34% (active) | 0.342% (active) |
| COC(=O)c1nc(-c2ccccc2)oc1S(=O)(=O)N1CCN(c2cccc(Cl)c2)CC1 | 36.6% | 76.3% | 81.9% | 103% | 92.9% | 77.8% | 69.2% | 85.7% | 89.2% |
| COc1cc(/C=C/C(=O)c2c(C)nc3ccccc3c2C)ccc1OCCCCOc1cc2c(cc1OC)C(=O)N1CCC[C@H]1C=N2 | -61.2% (active) | -7.99% (active) | -59.6% (active) | -20.1% (active) | -50.1% (active) | -100% (active) | -57.1% (active) | 39% | 43.9% |
| Cc1ccc(NS(=O)(=O)c2cc(C)ccc2C)cc1 | 13.6% | 54.8% | 82.8% | 92.6% | 56.3% | 53.8% | 3.62% (active) |  | 2.96% (active) |
| O=C(Nc1cccc(-n2cc(-c3ccncc3)c(-c3ccc(Cl)c(O)c3)n2)c1)c1ccc(N2CCOCC2)c(C(F)(F)F)c1 | 5.19% (active) | 37% | 116% | 108% | 74.2% | 96.8% | 56% | 15.5% | 43.9% |
| COc1ccc(Nc2nn3c(C)cc(C)nc3c2C(=O)Nc2ccc(C)cc2)c(OC)c1 | 102% | 100% | 82.9% | 102% | 87.7% | 97.1% | 105% | 105% | 105% |
| COc1ccc(S(=O)(=O)NCCCNc2nccc(-c3c(-c4cccc([N+](=O)[O-])c4)nc4sccn34)n2)cc1 | 11.5% | 29.8% | 98.7% | 29.2% | 89.6% | 40.1% | 41.2% |  | 22.9% |
